Experimental findings from PubChem BioAssay (Tox21) are described below.

Experiment [1] is described as follows: qHTS assay to identify small molecule agonists of the RXR signaling pathway - cell viability counter screen (AID 1159529).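 Note: HEK 293T cells carrying an RXR-alpha UAS beta-lactamase reporter; series mostly up to about 77 µM; nearly all actives have a fitted effect of over 50% in size.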 In outline:
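Viability read-out for the RXR-alpha agonist qHTS: luminescent CellTiter-Glo signal after 30 min at RT. HEK 293T bla reporter cells, 2% charcoal-stripped FBS, 16 hr compound incubation; tetraoctyl ammonium bromide as cytotoxic control.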

Experiment [2] is described as follows: qHTS assay to identify small molecule antagonists of the retinoid acid receptor (RAR) signaling pathway - cell viability counter screen (AID 1159551). Note: nearly all actives have a fitted effect of over 35% in size. Put shortly:
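Luminescent ATP quantitation (CellTiter-Glo) gave cell viability in C3RL4 cells exposed to test chemicals for 6 h at 37 C alongside 1 uM final retinol.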
Background: qHTS replaces the single test concentration by a dilution series.

The nature of experiment [3]: qHTS assay to identify small molecule antagonists of the retinoic acid receptor (RAR) signaling pathway (AID 1159552; note: nearly all actives have a fitted effect of over 50% in size). In outline: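 Using a RARE-driven luciferase construct in C3RL4 cells, retinol at 1 uM final provided the agonist stimulus while compounds were co-applied. After 6 hours at 37 C, luminescence was recorded to flag inhibitors of retinol signaling.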
The nature of experiment [4]: qHTS assay to identify small molecule agonists of the retinoic acid receptor (RAR) signaling pathway (AID 1159553). Put shortly:
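Luminescence from a RARE-driven luciferase reporter in C3RL4 cells served as the read-out, measured after 30 min with detection reagent at room temperature. Compounds in DMSO were applied for 6 hr at 37 C following overnight seeding.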

Experiment [5] in a line: qHTS assay to identify small molecule antagonists of the estrogen related receptor (ERR) signaling pathway - cell viability counter screen (AID 1224818). Note: series mostly up to about 46 µM. Put shortly:
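Multiplexed counter screen to separate cytotoxic compounds from true ERR modulators. ERR cells received DMSO-dissolved compounds after a 6 h pre-incubation, were exposed 17.5 h at 37 C, then assayed with CellTiter-Fluor fluorescence.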

Experiment [6] is described as follows: qHTS assay to identify small molecule antagonists of the estrogen related receptor (ERR) signaling pathway (AID 1224819;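 note: luminescence from an ERR-driven luciferase reporter measured with One-Glo reagent; series mostly up to about 46 µM; nearly all actives have a fitted effect of over 50% in size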). In outline:
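Seed ERR cells 2,000/well; rest 6 h at 37 C/5% CO2; pin compounds in DMSO; incubate 18 h at 37 C; add One-Glo; wait 30 min at room temperature; measure luminescence.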

Experiment [7] can be described thus: qHTS assay to identify small molecule agonists of the estrogen related receptor (ERR) signaling pathway (AID 1224820). Put shortly: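 Cells: ERR line from NTP, 2,000/well. Pre-incubation 6 h, 37 C/5% CO2. Compound (DMSO) pin transfer, 18 h 37 C. One-Glo, 30 min RT, luminescence.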
The subject of experiment [8] is estrogen-related receptor alpha (ERRalpha) with PGC-1alpha coactivator, human. The experiment can be described thus: qHTS assay to identify small molecule antagonists of the estrogen related receptor signaling pathway with the pleiotropic PPARgamma coactivator (PGC) (AID 1224821; calls by dose curve;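 note: series mostly up to about 46 µM; lower luminescence signal means antagonism of PGC/ERR signalling; nearly all actives have a fitted effect of over 50% in size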). Put shortly:
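Luminescent read-out (One-Glo, 30 min at room temperature) following 18 h treatment of PGC/ERR cells at 37 C with compounds delivered in DMSO. Cells had settled 6 h at 37 C/5% CO2 before dosing.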

A short description of experiment [9]: qHTS assay to identify small molecule antagonists of the estrogen related receptor signaling pathway with the pleiotropic PPARgamma coactivator (PGC) cell viability counter screen (AID 1224822; note: series mostly up to about 46 µM). In outline: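 Cells: PGC/ERR, 2,000/well, 1536-well format. Pre-incubation 6 h, 37 C/5% CO2. Compound exposure 17.5 h, 37 C. Detection: CellTiter-Fluor, 30 min, fluorescence.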

A short description of experiment [10]: qHTS assay to identify small molecule agonists of the estrogen related receptor signaling pathway with the pleiotropic PPARgamma coactivator (PGC) (AID 1224823). In outline: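 Steps: plate PGC/ERR cells at 2,000 cells/well; incubate 6 h, 37 C/5% CO2; pin-transfer compounds (DMSO); incubate 18 h, 37 C; add One-Glo; 30 min RT; read luminescence.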
For experiment [11], the target named is Luciferin 4-monooxygenase (Photinus pyralis) (UniProt P08659). Put plainly: qHTS assay to identify small molecule inhibitors of firefly luciferase (AID 1224835). Note: series mostly up to about 120 µM; nearly all actives have a fitted effect of over 25% in size. In outline: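 Inhibition of purified Photinus luciferase is measured by luminescence. Substrate levels (D-luciferin, ATP) sit at their KM values. Each compound is tested in a concentration series.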

Experiment [12] can be described thus: qHTS assay to identify small molecule agonists of the constitutive androstane receptor (CAR) signaling pathway - cell viability counter screen (AID 1224836). Note: nearly all actives have a fitted effect of over 45% in size. Note: potency is the fitted concentration of half-maximal effect. Put shortly:
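Multiplexed viability check: HepG2-CYP2B6-hCAR cells, 15-point compound dosing, 0.75 uM PK11195 final, 23 h at 37 C, CellTiter-Fluor fluorescence.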

Experiment [13] in a line: qHTS assay to identify small molecule antagonists of the constitutive androstane receptor (CAR) signaling pathway - cell viability counter screen (AID 1224837). Note: nearly all actives have a fitted effect of over 45% in size. Note: potency is the fitted concentration of half-maximal effect. In outline: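 HepG2-CYP2B6-hCAR cells, 2500/well, 4 hr pre-incubation; compound titration, 15 conc.; CITCO 50 nM final; 23 hr, 37 C/5% CO2; CellTiter-Fluor, fluorescence intensity.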
Experiment [14] addresses Nuclear receptor subfamily 1 group I member 3 (Homo sapiens) (UniProt Q14994). The experiment can be described thus: qHTS assay to identify small molecule antagonists of the constitutive androstane receptor (CAR) signaling pathway (AID 1224838).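 Note: HepG2 cells stably expressing hCAR with CYP2B6 luciferase reporter stimulated by CITCO; nearly all actives have a fitted effect of over 40% in size.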 In outline:
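HepG2-CYP2B6-hCAR cells; 4 h pre-incubation; cpd (15 conc) + CITCO 50 nM final; 24 h, 37 C/5% CO2; ONE-Glo, luminescence.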

For experiment [15] the target is unchanged. Put plainly: qHTS assay to identify small molecule agonists of the constitutive androstane receptor (CAR) signaling pathway (AID 1224839).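 Note: HepG2 cells stably carrying human CAR and a CYP2B6 luciferase reporter; series mostly up to about 92 µM; nearly all actives have a fitted effect of over 15% in size.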 Put shortly:
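Using human hepatoma HepG2 cells engineered with hCAR and a CYP2B6-2.2kb reporter, 15-concentration compound series were incubated 24 h alongside PK11195 at 0.75 uM final, with luminescence quantified afterwards.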

A short description of experiment [16]: qHTS assay to identify small molecule antagonists of the estrogen related receptor signaling pathway with the pleiotropic PPARgamma coactivator (PGC) from Tox21 10K library - cell viability counter screen (AID 1224840; active = well fitted cell-killing curve with a large enough effect in the repeat runs, not every such curve was filed as active; note: nearly all actives have a fitted effect of over 40% in size). In outline:
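PGC/ERR cells, 2,000/well; 6 h pre-incubation 37 C/5% CO2; cpd in DMSO via pin tool; 17.5 h 37 C; CellTiter-Fluor, 30 min; fluorescence.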

Experiment [17] is described as follows: qHTS assay to identify small molecule antagonists of the estrogen related receptor signaling pathway with the pleiotropic PPARgamma coactivator (PGC) from Tox21 10K library (AID 1224841; call rule not given here). Put shortly:
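PGC/ERR cell line, 2,000 cells/well; 6 h pre-incubation 37 C/5% CO2; compounds (DMSO) pinned in; 18 h, 37 C; One-Glo, 30 min RT; luminescence.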

Experiment [18] can be described thus: qHTS assay to identify small molecule agonists of the estrogen related receptor signaling pathway with the pleiotropic PPARgamma coactivator (PGC) from Tox21 10K library (AID 1224842). Note: nearly all actives have a fitted effect of over 15% in size. Put shortly: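 Luminescence from One-Glo (30 min, room temperature) measured after PGC/ERR cells had 18 h at 37 C with pinned compound (23 nL in DMSO). Cells had been seeded at 2,000 per well and pre-incubated 6 h.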

The nature of experiment [19]: qHTS assay to identify small molecule antagonists of the estrogen related receptor (ERR) signaling pathway from Tox21 library - cell viability counter screen (AID 1224834). Note: nearly all actives have a fitted effect of over 30% in size. In outline: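 Fluorescence from CellTiter-Fluor gives the viability read-out, taken 30 min after reagent addition. Before that, ERR cells seeded 6 h earlier were incubated with compounds for 17.5 h at 37 C.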

Experiment [20] addresses Thyrotropin receptor (Homo sapiens) (UniProt P16473). The experiment can be described thus: qHTS assay to identify small molecule agonists of the thyroid stimulating hormone receptor (TSHR) signaling pathway (AID 1224843; calls by dose curve; note: nearly all actives have a fitted effect of over 45% in size). In outline:
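Screening of the Tox21 10K collection used HEK293 cells engineered with TSHR at 800 cells per well. After a 30-min room-temperature compound exposure, HTRF cAMP reagents were added and fluorescence recorded 1 h later.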

Records with an inconclusive call do not appear. Unmarked numbers belong to inactive results. Active and inactive are the calls of the source. Unless noted, calls come from the whole dose curve; as a rule, active = well fitted curve in the direction sought with a large enough effect in the repeat runs; inconclusive = weak or mixed curves; inactive = no such curve, though single readings can be large; an effect the other way counts as inactive or inconclusive.

Luciferin 4-monooxygenase (Photinus pyralis), sequence (P08659 whole entry, looked up): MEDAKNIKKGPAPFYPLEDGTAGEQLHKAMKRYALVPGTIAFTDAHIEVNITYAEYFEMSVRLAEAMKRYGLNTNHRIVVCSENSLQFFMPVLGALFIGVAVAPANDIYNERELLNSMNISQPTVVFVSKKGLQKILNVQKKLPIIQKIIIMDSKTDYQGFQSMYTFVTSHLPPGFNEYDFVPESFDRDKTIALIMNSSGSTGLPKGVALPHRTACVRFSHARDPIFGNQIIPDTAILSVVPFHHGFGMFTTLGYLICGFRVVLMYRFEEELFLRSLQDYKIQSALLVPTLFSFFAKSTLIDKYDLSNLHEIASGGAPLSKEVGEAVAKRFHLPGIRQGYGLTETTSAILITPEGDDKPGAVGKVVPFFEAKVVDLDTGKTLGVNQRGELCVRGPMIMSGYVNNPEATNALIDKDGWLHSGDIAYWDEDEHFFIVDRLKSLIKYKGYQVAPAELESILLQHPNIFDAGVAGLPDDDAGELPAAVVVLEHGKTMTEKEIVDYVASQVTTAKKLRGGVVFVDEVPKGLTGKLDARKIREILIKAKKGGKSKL
Thyrotropin receptor (Homo sapiens), sequence (P16473 whole entry, looked up): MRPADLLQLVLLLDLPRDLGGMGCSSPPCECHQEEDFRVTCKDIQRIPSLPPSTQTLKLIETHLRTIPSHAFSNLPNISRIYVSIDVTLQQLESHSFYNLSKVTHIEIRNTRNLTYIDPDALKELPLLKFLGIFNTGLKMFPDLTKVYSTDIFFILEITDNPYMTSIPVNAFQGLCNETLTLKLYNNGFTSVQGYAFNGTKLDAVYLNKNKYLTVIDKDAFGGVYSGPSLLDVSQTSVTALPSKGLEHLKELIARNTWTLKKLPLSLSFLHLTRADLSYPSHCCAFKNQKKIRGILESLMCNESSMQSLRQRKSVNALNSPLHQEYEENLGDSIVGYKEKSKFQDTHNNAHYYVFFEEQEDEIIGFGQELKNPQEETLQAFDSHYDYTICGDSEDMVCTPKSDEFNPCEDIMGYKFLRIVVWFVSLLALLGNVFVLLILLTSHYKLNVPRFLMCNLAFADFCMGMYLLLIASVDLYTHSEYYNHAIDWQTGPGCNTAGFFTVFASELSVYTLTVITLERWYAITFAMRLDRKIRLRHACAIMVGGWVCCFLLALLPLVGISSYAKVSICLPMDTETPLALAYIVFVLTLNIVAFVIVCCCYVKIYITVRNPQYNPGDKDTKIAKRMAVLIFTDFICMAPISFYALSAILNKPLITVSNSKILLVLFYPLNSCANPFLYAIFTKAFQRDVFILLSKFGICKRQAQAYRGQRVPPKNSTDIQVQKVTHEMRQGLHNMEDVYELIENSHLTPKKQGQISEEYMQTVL
Nuclear receptor subfamily 1 group I member 3 (Homo sapiens), sequence (Q14994 whole entry, looked up): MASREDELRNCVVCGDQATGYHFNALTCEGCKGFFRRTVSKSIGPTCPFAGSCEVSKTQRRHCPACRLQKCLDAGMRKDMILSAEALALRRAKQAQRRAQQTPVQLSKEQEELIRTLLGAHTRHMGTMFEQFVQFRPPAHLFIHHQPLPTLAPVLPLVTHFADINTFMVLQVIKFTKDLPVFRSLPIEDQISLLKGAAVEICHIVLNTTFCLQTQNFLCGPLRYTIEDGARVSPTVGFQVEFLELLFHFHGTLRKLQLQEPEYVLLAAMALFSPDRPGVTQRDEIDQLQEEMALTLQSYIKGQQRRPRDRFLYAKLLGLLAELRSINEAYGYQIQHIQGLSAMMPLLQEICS

For the compound `NC(N)=N/N=C/c1c(Cl)cccc1Cl`, the Potency result in experiment [1], in experiment [2], in experiment [3], in experiment [4], in experiment [11] and in experiment [14] was “inactive” each time. The Potency result in experiment [15], in experiment [16], in [17] and in [18] was “inactive” in each case. For the same compound, the compound was classed as inactive in experiment [5], in experiment [6], in experiment [7], in experiment [8], in experiment [9] and in experiment [10]. Besides, the Potency in [12] and in [13] was 23.7 µM (active) each time.

On to `CCCCC(CC)(CO)CO`, for which the Potency entry in experiment [1], in experiment [2], in experiment [3], in experiment [4], in experiment [19] and in experiment [11] was “inactive” throughout. Also, the Potency result in experiment [12], in experiment [13], in experiment [14], in experiment [15], in [16] and in experiment [20] was “inactive” throughout.

Consider `CCCCCCCCCO`, for which the Potency entry in experiment [1], in experiment [2], in experiment [3], in experiment [4], in [19] and in experiment [11] was “inactive” each time. The Potency entry in experiment [12], in experiment [13], in experiment [14], in [15], in experiment [16] and in [17] was “inactive” throughout. The Potency result in experiment [18] and in experiment [20] was “inactive” in each case.

For the compound `CCN(CC)C(C)CN1c2ccccc2Sc2ccccc21` (stereo not drawn), the Potency entry in experiment [1], in experiment [2], in experiment [3], in experiment [4], in experiment [19] and in experiment [11] was “inactive” in each case. For the same compound, the Potency entry in [12], in experiment [13], in [14], in [15], in experiment [16] and in experiment [20] was “inactive” each time. Also, the compound was classed as inactive in [5].

`O=C(/C=C/c1ccc(O)c(O)c1)O[C@@H]1C[C@](O)(C(=O)O)C[C@@H](O)[C@H]1O`: the Potency entry in experiment [1], in [2], in experiment [3], in [4], in [19] and in experiment [11] was “inactive” in each case. In addition, the Potency result in experiment [12], in experiment [13] and in experiment [16] was “inactive” each time.

Regarding `CCCCCC(CO)CCC` (stereo not drawn), the Potency result in experiment [1], in experiment [2], in [3], in [4], in experiment [19] and in [11] was “inactive” each time. Also, the Potency entry in experiment [12], in experiment [16], in experiment [17], in experiment [18] and in [20] was “inactive” each time.

For the compound `CN(c1nccc(=O)[nH]1)C1CCN(c2nc3ccccc3n2Cc2ccc(F)cc2)CC1`, the Potency entry in [1], in experiment [2], in experiment [3], in experiment [4], in experiment [19] and in experiment [11] was “inactive” in each case. Moreover, the Potency entry in [12], in experiment [13], in [14], in [15], in experiment [16] and in experiment [20] was “inactive” in each case.

Turning to `CC(C)(Oc1ccc(Cl)cc1)C(=O)OCCCOC(=O)C(C)(C)Oc1ccc(Cl)cc1`, the Potency entry in experiment [1], in experiment [2], in experiment [3], in experiment [4], in [19] and in experiment [11] was “inactive” throughout. Moreover, the Potency entry in [12] and in [16] was “inactive” each time.

On to `c1ccc(CNCc2ccccc2)cc1`, for which the Potency entry in experiment [1], in experiment [2], in experiment [3], in experiment [4], in experiment [19] and in experiment [11] was “inactive” each time. Moreover, the Potency result in [12], in [13], in experiment [14], in experiment [15] and in experiment [16] was “inactive” in each case.
